From PubChem BioAssay (NCATS)
Records with an inconclusive call do not appear. Where a call stands in place of a potency, no number is given. Activity calls are given as the source filed them. Calls follow the shape of the dose curve; as a rule, active = well fitted inhibition curve with a large enough effect; inconclusive = small, poorly fitted or top-dose-only effect; inactive = flat fitted curve, though single readings scatter.

Assay: P-glycoprotein substrates identified in KB-8-5-11 adenocarcinoma cell line, qHTS therapeutic library screen (AID 1346987); also: nearly all actives have a fitted effect of over 65% in size
Settings: KB-8-5-11 (P-gp overexpressing) viability, CellTiter-Glo, 72 h; series mostly up to 44.5 µM
Outline: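 Compounds are pinned in dose-response onto KB-8-5-11 cells (500 cells/well, colchicine-free medium) and left 72 h at 37 degree C. CellTiter-Glo luminescence then yields AC50 values.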
Potency is read from the fitted curve at half-maximal effect.

| Structure (SMILES) | Potency |
| --- | --- |
| CCCCOc1ccc(S(=O)(=O)n2c(C)nc3ccccc32)cc1 | inactive |
| Nc1nc(O)c(C2=C3C(=Nc4ccccc43)C(=O)NCC2)[nH]1 | inactive |
| CCOc1ccc(CCNC(=O)c2cc3sc(Cl)cc3n2C)cc1OCC | inactive |
| COc1cc(NC(=O)c2cc(C3CC3)on2)c(OC)cc1Cl | inactive |
| CC(C)(C)c1ccc2c(c1)CC[C@H]2NC(=O)Nc1cccc2[nH]ncc12 | inactive |
| CNCCCC1(c2ccccc2)OC(C)(C)c2ccccc21 (stereo not given) | inactive |
| O=C(NCCN1CCN(c2cccc3ccc(O)cc23)CC1)c1ccc(F)cc1 | inactive |
| O=C1Nc2ccccc2-c2nc3ccccc3c(=O)n2-c2c(O)cccc21 | inactive |
| Cc1noc(-c2ccc(-c3ccc(CC(=O)O)cc3)cc2)c1NC(=O)O[C@H](C)c1ccccc1Cl | inactive |
| COc1ccccc1N1CCN(CC(C(=O)NC(C)(C)C)c2ccccc2)CC1 (stereo not given) | inactive |
| COc1ccc([C@H]2OC[C@H]3O[C@@H](O[C@H]4[C@@H]2NC[C@@H]4O)[C@H](O)[C@H]3O)cc1 | 1.61 µM (active) |
| C[C@H](Oc1cc(-n2cnc3ccc(CN4CCN(C)CC4)cc32)sc1C(N)=O)c1ccccc1C(F)(F)F | 4.61 µM (active) |
| O=C(Nc1ccc(Cl)cc1)Nc1cccc(-c2cccc(N3CCCC3)n2)c1 | 20.6 µM (active) |
| Cc1ccccc1C(C(=O)NC1CCCCC1)N(C(=O)Cn1cnc2ccccc21)c1cccc(F)c1 (stereo not given) | 23.1 µM (active) |
| CC[C@@H](C)Nc1cc(C(=O)NC2CC3CCC(C2)N3c2ccc(C(=O)C3CC3)cn2)c(C)cc1C(N)=O (stereo not given in full) | 0.13 µM (active) |
